DAX1 inh-1 = DAX1 (NR0B1) inhibitors on StAR promoter, primary screen, cell-based, luminescence, SF-1 (NR5A1), full-length DAX-1. HEK293T StAR-luciferase reporter, SF-1/DAX-1 repression relief. inhibition, % at 6.8 µM. hit rate 1.1% among 370,000. AID 652010, 2013;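 active means inhibition above the mean over all tested compounds plus 3 SD, cut at about 3.6% in these data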;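 further: 0% = DAX-1 cells with DMSO and 100% = cells lacking DAX-1 with DMSO; higher inhibition means more luminescence from relief of DAX-1 repression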
hcDAF12 agonist = H. contortus DAF-12 nuclear receptor activators, primary screen, cell-based, luminescence, HEK293, lit1-tk-luc reporter; activation, % at 6.8 µM; HEK293 hcDAF-12 lit1-tk-luc reporter; 0% DMSO, 100% Δ7-dafachronic acid; hit rate 1.4% among 370,000;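 active means activation above the mean of all tested compounds plus 3 SD, cut at about 5.5% in these data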;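 further: 100% = response to 3 µM Δ7-dafachronic acid high control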
ssDAF12 agonist = S. stercoralis DAF-12 nuclear receptor activators, primary screen, cell-based, luminescence, HEK293, GRIP1 co-expression, lit1-tk-luc. Nuclear hormone receptor DAF-12 (Strongyloides stercoralis). hit rate 1% among 370,000. activation, % at 6.8 µM. AID 652126, 2013. HEK293 ssDAF-12/GRIP1 lit1-tk-luc reporter; % of 3 µM dafachronic acid response;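 active means activation above the mean over all tested compounds plus 3 SD, cut at about 0.9% in these data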;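 further: 0% = DMSO-only wells and 100% = 3 µM delta7-dafachronic acid wells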
hgDAF-12 ag = H. glycines DAF-12 receptor agonists, primary screen, cell-based, luminescence, HEK293, GAL4 fusion, UAS-luciferase; Nuclear hormone receptor DAF-12 (Heterodera glycines), GAL4 fusion; hit rate 1.8% among 370,000; activation, % at 6.8 µM; HEK293 GAL4-hgDAF12 UAS-luciferase reporter, agonist luminescence; normalized to butyrate control;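 active means activation above a cutoff set at the mean of all screened compounds plus 3 SD, cut at about 10% in these data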;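 further: 0% = DMSO wells and 100% = sodium butyrate wells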
DAX1 inh-2 = DAX1 (NR0B1) inhibitors, primary screen, cell-based, HEK293, Gal4-DAX1, luciferase luminescence; Nuclear receptor subfamily 0 group B member 1 (Homo sapiens), P51843; inhibition, % at 6.75 µM; HEK293 Gal4-DAX1 luciferase reporter; hit rate 0.99% among 340,000;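 active means inhibition above the mean over all tested compounds plus 3 SD, cut at about 4.2% in these data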;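 further: 0% = DAX1-transfected cells with DMSO and 100% = empty-vector control cells with DMSO; inhibition shows as a rise in luminescence from relieved DAX1 repression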
hgDAF12 conf = H. glycines DAF-12 receptor agonists, confirmation, cell-based, luminescence, HEK293, GAL4-LBD fusion. shares compounds with hgDAF-12 ag. activation, % at 6.8 µM. HEK293 GAL4-hgDAF12 luciferase reporter, agonist mode; percent of butyrate response. hit rate 80% among 3,300;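 active means mean activation over triplicate wells above the hit cutoff derived from the earlier primary screen, cut at about 11% in these data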;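 further: 0% = DMSO low control and 100% = 2 mM sodium butyrate high control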
LXR ag 2 = LXR agonists, Gal4 luciferase reporter, confirmation, counter-screen for hgDAF-12 agonist project, cell-based, luminescence, HEK293, H. glycines campaign; shares compounds with hgDAF-12 ag; 24 h; activation, % at 6.8 µM; 3,300 tested, under 10 active; AID 743051, 2013;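 active means mean activation of the triplicate above a set limit carried over from the primary screen, none filed active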
Target sequence (P55055 whole entry, looked up, the tested form may be a part): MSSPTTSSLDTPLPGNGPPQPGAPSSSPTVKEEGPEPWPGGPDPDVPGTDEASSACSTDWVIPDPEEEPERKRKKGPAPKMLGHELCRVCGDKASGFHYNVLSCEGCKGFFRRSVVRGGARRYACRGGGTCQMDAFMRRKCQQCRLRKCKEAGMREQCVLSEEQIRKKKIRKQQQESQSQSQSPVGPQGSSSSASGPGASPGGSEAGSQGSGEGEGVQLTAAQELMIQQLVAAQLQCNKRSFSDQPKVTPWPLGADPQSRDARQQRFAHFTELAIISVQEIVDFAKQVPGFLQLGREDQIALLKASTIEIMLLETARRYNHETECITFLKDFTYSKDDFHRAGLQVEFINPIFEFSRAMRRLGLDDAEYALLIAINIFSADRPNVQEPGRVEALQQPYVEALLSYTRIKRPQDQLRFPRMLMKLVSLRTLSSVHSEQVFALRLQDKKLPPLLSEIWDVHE
The depositor's hits bear a star; nt = no result given. Compounds with a hit are over-represented: about 4.1% of the library has one in this group of screens.

SMILES | DAX1 inh-1 | hcDAF12 agonist | ssDAF12 agonist | hgDAF-12 ag | DAX1 inh-2 | hgDAF12 conf | LXR ag 2
COc1cccc(C(=O)NC(=O)Nc2cc(C)[nH]n2)c1 | 3 | 4 | 0 | 15* | 8.1* | 14* | 1
COC(=O)[C@]12C[C@H](CC(=O)N3CCOCC3)C(=O)N(Cc3cccc4ccccc34)C1=C[C@H](C(C)(C)C)O[C@@H]2C | 0 | -2 | -1 | 1 | nt | nt | nt
C[C@@H]1CN([C@@H](C)CO)C(=O)CCCn2cc(nn2)CO[C@H]1CN(C)C(=O)Nc1ccnc(N2CCOCC2)c1 | 0 | -1 | -1 | -2 | nt | nt | nt
O=C(NCc1ccccc1)c1cccc(COc2ccc3c(c2)CCC3)c1 | 2 | 3 | -1 | 21* | -4 | 17* | 1
COc1ccc(OC)c(S(=O)(=O)n2c(CN3CCOCC3)nc3ccccc32)c1 | -1 | -5 | -1 | -2 | nt | nt | nt
Cc1ccc(NC(=O)c2cc(-c3cccc(O)c3)on2)cc1C | 3 | 1 | 1.0* | 14* | 2 | 14* | 0
Cc1ccccc1S(=O)(=O)Nc1nc2ccccc2nc1N1CCc2ccccc2C1 | 2 | 5 | 0 | 14* | 0 | 10 | 0
COC(=O)C1CCN(C(=O)CCn2nnc(-c3cccs3)n2)CC1 | 0 | -1 | -1 | 4 | nt | nt | nt
O=c1c2c(nc3cc(-c4cccc(F)c4)[nH]n13)CCC2 | 3 | 4 | 0 | 20* | 1 | 17* | 1
CCCCOc1ccc(/C=C/C(=O)OCC(=O)N2CC(=O)Nc3ccccc32)cc1OCC | -1 | -1 | -1 | -2 | -2 | nt | nt
O=C1c2ccccc2C(=O)C1c1ccc(Cl)cc1 | 2 | 3 | -1 | 6 | 1 | nt | nt
COC(=O)CN1C(c2ccc(OC)cc2)=Nc2ccc(Cl)cc2C1c1ccccc1 (centres undefined) | 0 | -1 | -2 | 1 | 1 | nt | nt
O=S(=O)(CC1NCc2cc(F)ccc21)NC1CCCC1 (centres undefined) | -1 | 2 | -1 | 4 | nt | nt | nt
O=C(Nc1ccccn1)c1ccc(Br)s1 | 1 | 1 | 1 | 16* | 0 | 13* | 1
O=C(Nc1cc2c(cc1Cl)OCCCO2)c1ccc(F)cc1 | 2 | 2 | -1 | 8 | 2 | nt | nt
CCOc1ccc(OCc2ccc(C(=O)N3CCCC3)o2)cc1 | 0 | 2 | -1 | 3 | -1 | nt | nt
Nc1nccc(-c2cc(-c3ccc(Cl)cc3Cl)no2)n1 | 2 | 5.7* | 1.9* | 15* | 10* | 20* | 1
COc1cc(O)cc2cc3c(c(O)c12)C(=O)CC(C)(O)O3 (centres undefined) | 0 | 1 | -2 | 15* | 2 | 4 | 0
CN1CCN(c2ccc(NC(=O)c3cccs3)cc2)CC1 | 4.3* | 4 | 0 | 15* | 5.7* | 12* | 1
O=C(Nc1ccc(Cl)cn1)C1COc2ccccc2O1 (centres undefined) | 4 | 6.0* | 1 | 14* | 3 | 11* | 0
Cc1ccccc1/C=C\c1nc2ccccc2c(=O)[nH]1 | 3 | 2 | 1.3* | 15* | 2 | 20* | 1
C=CCNc1nc(-c2ccc(Cl)cc2)cs1 | 2 | 4 | 1 | 14* | 4 | 15* | 1
COc1ccc(C(=O)Nc2cccc(NC(C)=O)c2)cc1 | 1 | 0 | 0 | 3 | nt | nt | nt
COc1ccccc1NS(=O)(=O)c1cccs1 | 0 | 0 | -1 | 3 | -1 | nt | nt
O=C(O)c1cc(N/N=C/C=C/c2ccccc2[N+](=O)[O-])ccc1Cl | 3 | 4 | 0 | 13* | 2 | 0 | 0
SMILES | DAX1 inh-1 | hcDAF12 agonist | ssDAF12 agonist | hgDAF-12 ag | DAX1 inh-2 | hgDAF12 conf | LXR ag 2
Cc1csc(NC(=O)c2ccc3c(c2)OCO3)n1 | 2 | 4 | -1 | 17* | 1 | 16* | 1
Cc1ccc(C(=O)COC(=O)c2ccc(O)cc2)cc1 | 1 | 0 | -1 | 14* | 2 | 8 | 0
O=C(NC1CC1)c1sc2ccccc2c1Cl | 0 | -2 | -1 | 2 | -1 | nt | nt
O=C(Nc1ccc(F)c(Cl)c1)c1cc(C2CCCN(C(=O)C3CC3)C2)on1 (centres undefined) | 4.4* | 1 | 0 | 15* | nt | 8 | 1
CC1(C)CC(=O)c2cnc(NC3CC3)nc2C1 | 0 | 3 | -2 | 2 | 0 | nt | nt
Clc1ccccc1-c1nnc(-c2ccccc2Cl)o1 | 3 | 5 | -1 | 15* | 2 | 17* | 1
O=C1CC(/C=C/c2ccc(Cl)cc2)=Nc2ccccc2N1 | 1 | 2 | -1 | 17* | 3 | 8 | 1
O=C(O)c1cccc(NC(=O)c2ccc(COc3ccc(Cl)cc3)cc2)c1 | 0 | 0 | -1 | 0 | 2 | nt | nt
CN(CC(=O)N1CCN(c2ccccn2)CC1)S(=O)(=O)c1ccccc1 | 0 | -1 | -1 | 1 | 2 | nt | nt
Cc1nc(NC(=O)c2ccc3c(c2)OCO3)ccc1Br | 3 | 2 | 0 | 16* | 4.3* | 14* | 1
O=C(Nc1cccc([N+](=O)[O-])c1)c1[nH]ncc1Cl | 1 | 4 | -1 | 14* | 0 | 9 | 1
Cc1c(C(=O)NCC2CCCO2)oc2ccc3c(c12)C(=O)CC(C)(C)O3 (centres undefined) | 1 | 5 | 0 | 17* | 0 | 12* | 1
Cc1ccc(Cc2c(-c3ccccc3)nc3ccc(Br)cn23)cc1 | 2 | 2 | 0 | 7 | 0 | nt | nt
Cn1c(-c2ccccc2)c(/C=N/NC(=O)c2cccnc2)c2ccccc21 | 2 | 0 | -1 | 6 | 3 | nt | nt
COc1ccccc1OCCSc1nnnn1-c1ccc(C)cc1 | 1 | -2 | -1 | 4 | 0 | nt | nt
Cc1ccc2c(c1)N(C(=O)CCC(=O)NCCCN1CCOCC1)CCO2 | 0 | 1 | -1 | 2 | -1 | nt | nt
O=C(O)CC(Cc1ccc(Br)cc1)C(=O)Nc1ccccc1 (centres undefined) | 0 | -1 | -1 | 2 | 2 | nt | nt
Clc1ccc(-c2nnc(-c3ccccc3Cl)o2)cc1 | 2 | 4 | 0 | 14* | 2 | 19* | 1
COn1c(-c2ccc(Cl)cc2)nc2ncccc21 | 0 | 3 | 0 | 13* | 1 | 11* | 0
